Measured values reported in PubChem BioAssay.
Activity calls are given as the source filed them. Unless noted, the rule behind the calls is not given here.

What was measured:
[1] = HepG2 liver cancer cell viability effects, profiling panel, resazurin fluorescence, 24 h, PK04 Diversity Set (AID 1172); conditions: higher = more signal; note: test concentration not given here
[2] = basal S. cerevisiae growth modulation, no modifier, primary screen, OD600, strain BY4716, 24 h, basal condition (AID 1173); conditions: OD600, 24 h, higher = more signal, called active from +8 up or from −8 down
[3] = MM1S myeloma cell viability, profiling panel, resazurin fluorescence, basal, 24 h, PK04 Diversity Set (AID 1174); conditions: higher = more signal, called active from +8 up or from −8 down;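 note: MM1S multiple myeloma cell line; test concentration not given here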
[4] = biological target: Dihydroorotate dehydrogenase (quinone), mitochondrial (Plasmodium falciparum (isolate 3D7)) (UniProt Q08210); test: PfDHODH enzyme inhibitors, primary screen, biochemical, C-terminal His tag, absorbance 600 nm (AID 1175); conditions: DCIP absorbance 600 nm, higher = more signal, called active from +8 up or from −8 down;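 note: recombinant parasite enzyme with a five histidine tag at its C terminus; test concentration not given here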
Chain of Dihydroorotate dehydrogenase (quinone), mitochondrial (Plasmodium falciparum (isolate 3D7)) (Q08210 whole entry, looked up): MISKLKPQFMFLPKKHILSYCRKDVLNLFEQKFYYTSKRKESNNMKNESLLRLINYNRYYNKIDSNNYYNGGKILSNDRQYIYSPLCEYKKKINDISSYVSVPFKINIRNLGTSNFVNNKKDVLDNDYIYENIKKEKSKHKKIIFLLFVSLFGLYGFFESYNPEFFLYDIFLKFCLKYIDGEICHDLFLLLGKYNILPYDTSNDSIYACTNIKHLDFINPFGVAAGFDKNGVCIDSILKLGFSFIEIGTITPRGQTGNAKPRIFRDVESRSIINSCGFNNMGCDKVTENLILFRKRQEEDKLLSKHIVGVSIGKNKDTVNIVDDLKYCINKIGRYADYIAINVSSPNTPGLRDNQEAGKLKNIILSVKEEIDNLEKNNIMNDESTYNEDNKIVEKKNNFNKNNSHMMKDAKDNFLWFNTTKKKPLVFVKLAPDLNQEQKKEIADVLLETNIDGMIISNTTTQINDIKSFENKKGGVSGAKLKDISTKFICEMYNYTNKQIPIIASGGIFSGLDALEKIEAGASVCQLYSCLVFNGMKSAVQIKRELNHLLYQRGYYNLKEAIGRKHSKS

[5] = P. aeruginosa biofilm formation inhibitors, primary screen, strain PAO1, LB-PBS medium, absorbance 600 nm (AID 1176); note: test concentration not given here; conditions: P. aeruginosa PAO1 growth/biofilm, A600, 12 h; higher = more signal
[6] = S. cerevisiae RM11-1a growth modifiers, primary screen, strain RM11-1a, OD600, basal, 24 h (AID 1177); conditions: OD600, 24 h, higher = more signal, called active from +8 up or from −8 down;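 note: cultures grown under basal conditions with no added stressor; test concentration not given here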
[7] = E. coli acrAB mutant growth effects, primary screen, E. coli filamentation inducers, strain DRC39, OD650, 24 h (AID 1178); conditions: higher = more signal, called active from +8 up or from −8 down;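 note: growth measured as culture turbidity by optical density at 650 nm; test concentration not given here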
[8] = E. coli acrAB mutant growth effects, primary screen, E. coli filamentation inducers, strain DRC39, OD650, 48 h (AID 1179);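 note: screen aims at cell division blockers that make cells filament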; conditions: E. coli DRC39 delta-acrAB growth, higher = more signal, called active from +8 up or from −8 down
[9] = RPMI8226 myeloma cell viability, profiling panel, resazurin fluorescence, basal, 24 h, PK04 Diversity Set (AID 1180); conditions: higher = more signal;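 note: RPMI8826 multiple myeloma cell line at 5000 cells per well; test concentration not given here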
[10] = biological target: E3 ubiquitin-protein ligase XIAP (Homo sapiens) (UniProt P98170); test: XIAP binders, primary screen, biophysical, small-molecule microarray, fluorescence 635 nm (AID 1181); conditions: small-molecule microarray binding, higher = more signal;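 note: score merges 667 nm emission and signal to noise over triplicate slides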
Chain of E3 ubiquitin-protein ligase XIAP (Homo sapiens) (P98170 whole entry, looked up): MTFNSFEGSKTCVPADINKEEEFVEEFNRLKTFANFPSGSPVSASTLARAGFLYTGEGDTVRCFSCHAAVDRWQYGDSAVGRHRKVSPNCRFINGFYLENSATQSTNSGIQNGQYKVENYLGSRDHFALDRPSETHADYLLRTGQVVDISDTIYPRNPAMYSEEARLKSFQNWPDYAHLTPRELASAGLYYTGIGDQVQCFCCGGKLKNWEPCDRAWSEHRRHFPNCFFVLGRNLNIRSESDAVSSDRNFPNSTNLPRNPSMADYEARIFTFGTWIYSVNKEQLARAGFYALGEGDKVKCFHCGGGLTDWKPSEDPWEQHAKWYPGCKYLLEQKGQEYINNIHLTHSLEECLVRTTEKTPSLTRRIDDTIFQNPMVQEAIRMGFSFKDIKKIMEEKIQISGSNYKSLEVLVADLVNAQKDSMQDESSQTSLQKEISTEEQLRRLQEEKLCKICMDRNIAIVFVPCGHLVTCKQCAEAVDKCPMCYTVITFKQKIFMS

| SMILES | z-score [1] | z-score [2] | z-score [3] | composite z-score [4] | z-score [5] | z-score [6] | z-score [7] | z-score [8] | z-score [9] | composite z-score [10] |
| --- | --- | --- | --- | --- | --- | --- | --- | --- | --- | --- |
| CC(=O)NCCCC[C@@H]1NC(=O)[C@H]2C[C@@H](C(=O)NCCCCCC[N+](C)(C)C)[C@@H](c3ccc(O)cc3)N2C1=O | 0.387 | -0.0177 (inactive) | 0.319 (inactive) | -1.03 (inactive) | 0.519 (inactive) | -0.533 (inactive) | -0.04 (inactive) | -0.63 (inactive) | -0.0771 | -0.0062 |
| CC[C@H](C)C(=O)O[C@H]1CC[C@]2(C)C3=C(CCC2C1(C)C)[C@]1(C)CC[C@H]([C@H](C)CCCC(C)C)[C@@]1(C)CC3 (stereo not given in full) | 1.06 | 0.31 (inactive) | 0.0978 (inactive) | 0.454 (inactive) | -0.283 (inactive) | 0.295 (inactive) | 2.06 (inactive) | 1.47 (inactive) | 1.09 | -0.304 |
| CC(C)(C)OC(=O)CC[C@]1(C(=O)N2CCOCC2)N=C(c2ccc(OCCCO)cc2)O[C@H]1c1ccccc1CN=[N+]=[N-] | 0.125 | -0.0255 (inactive) | -0.362 (inactive) | -0.0668 (inactive) | 1.78 (inactive) | -0.459 (inactive) | 0.565 (inactive) | 0.088 (inactive) | 0.0933 | 0.0159 |
| COc1cccc(OC)c1C(=O)O[C@H]1[C@@H]2OC(=O)[C@H](Cc3cccc(Br)c3)C/C=C/C[C@@H](Cc3cccc(Br)c3)C(=O)O[C@H]2[C@@H](OC)O[C@@H]1CO | -0.946 | -0.696 (inactive) | -1.11 (inactive) | -0.491 (inactive) | 0.277 (inactive) | 0.788 (inactive) | -0.0368 (inactive) | 0.165 (inactive) | -1.38 | 0.182 |
| C=CCNC(=O)[C@@H]1[C@H]2C(=O)O[C@H](c3ccccc3)[C@H](c3ccccc3)N2[C@H](c2ccc(O)cc2)[C@@]12C(=O)Nc1ccc(C#CC3(O)CCCCCC3)cc12 | -0.285 | 0.0504 (inactive) | -0.205 (inactive) | 0.0708 (inactive) | 0.498 (inactive) | 0.117 (inactive) | 0.6 (inactive) | 0.0092 (inactive) | -1.57 | -0.154 |
| Cc1ccc(F)cc1S(=O)(=O)N[C@@H]1CCN(Cc2ccc3c(c2)OCO3)C1 | -0.622 | -4.86 (inactive) | -0.584 (inactive) | 0.171 (inactive) | -0.177 (inactive) | 0.34 (inactive) | -0.572 (inactive) | -2.33 (inactive) | 0.224 | 0.13 |
| COc1ccc(CCNC(=O)[C@@]2(C)c3ccccc3C(=O)N(Cc3cc(C(F)(F)F)cc(C(F)(F)F)c3)[C@H]2c2ccc(CO)cc2)cc1 | 0.0945 | 0.256 (inactive) | 0.084 (inactive) | -0.533 (inactive) | 0.773 (inactive) | -0.147 (inactive) | 0.482 (inactive) | 0.282 (inactive) | 0.639 | 0.0512 |
| COCCCNC(=O)[C@@H]1c2ccccc2C(=O)N(C2CCCCC2)[C@H]1c1ccc(CO)cc1 | 0.559 | -0.32 (inactive) | 0.614 (inactive) | -0.271 (inactive) | 0.745 (inactive) | -0.611 (inactive) | 0.0359 (inactive) | -0.122 (inactive) | 0.505 | -0.0773 |
| C=CCC(OC(C)=O)[C@@H]1[C@@H](N(Cc2ccc(-c3cccc(C(F)(F)F)c3)o2)C(=O)Cc2ccc(F)cc2)c2cc(OCCCO)ccc2N1C(=O)c1ccc2ccccc2c1 (stereo not given in full) | 0.589 | -0.382 (inactive) | 0.81 (inactive) | -1.26 (inactive) | -0.194 (inactive) | -0.423 (inactive) | 0.227 (inactive) | 0.369 (inactive) | 0.934 | -0.224 |
| COCCOC(=O)N1C(=O)[C@@]2(c3cc(C#CCCO)ccc31)[C@H](C(=O)N1CCc3cc(OC)c(OC)cc3C1)[C@H]1C(=O)O[C@H](c3ccccc3)[C@H](c3ccccc3)N1[C@@H]2c1ccccc1OCCO | 0.713 | 1.68 (inactive) | 0.208 (inactive) | 0.0306 (inactive) | 1.38 (inactive) | 2.69 (inactive) | 0.497 (inactive) | 0.74 (inactive) | 1.01 | -0.0945 |
| CC(C)C[C@H]1NC(=O)[C@@H](C)NC(=O)[C@@]23C(=O)N[C@@H](Cc4ccccc4)C2[C@H](C)[C@@]2(C)O[C@H]2C3/C=C/C/C=C\CNC1=O (stereo not given in full) | -0.328 | -0.808 (inactive) | 0.0814 (inactive) | -1 (inactive) | 0.531 (inactive) | -1.27 (inactive) | -0.46 (inactive) | 0.184 (inactive) | 0.184 | -0.102 |
